This is a sample that favours compounds with a hit; in the whole collection about 21% have one here.
AMA1 RON2 block = qHTS for Inhibitors of AMA1-RON; Towards Development of Antimalarial Drug Lead: Primary Screen; AlphaScreen AMA1-biotinylated RON2 peptide binding; Potency, µM (doses to about 58.2 µM), for the others: top-dose activity change, negative = inhibition, usual class: inhibitors; 360,000 tested, 0.2% active; AID 720542, 2013;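 also: potency is read from the fitted curve at half-maximal effect; 0% = vehicle wells and -100% = peptide control; nearly all actives have a fitted effect of over 45% in size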
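AMA1 (3D7) with his tag at 25 nM final met compounds first, then biotinylated RON2 peptide at 25 nM; detection used donor plus acceptor beads, 10 µg/mL apiece, read by AlphaScreen after 30 min at room temperature.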
Pf growth 48h = Primary qHTS for delayed death inhibitors of the malarial parasite plastid, 48 hour incubation; P. falciparum luciferase growth in erythrocytes, 48 h; Potency, µM (top dose mostly 28.7 µM), inactives show at the highest dose activity change, negative = inhibition, most hits filed as inhibitors; 310,000 tested, 5.9% active; also: potency is read from the fitted curve at half-maximal effect; % is scaled to controls: 0 for no effect and ±100 for the full control effect
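Luciferase-expressing parasites in RBCs, 2% Hct / 0.1% parasitemia final; RPMI 1640 + 0.5% Albumax; 37 C, 5% CO2, one generation; luminescence read-out, lower signal = inhibition.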
Cycloheximide cs = Cycloheximide Counterscreen for Small Molecule Inhibitors of Shiga Toxin | cell reporter, cycloheximide protein synthesis inhibition counterscreen | 300,000 tested, 12% active | max response, %; in the data active = max response mostly above about 13%, no sharp cut-off; inactive = mostly below about 14%; also: read at 38.3 µM for the half of the compounds with a filed dose; 0% is about no effect
Shiga inhibitor = A qHTS for Small Molecule Inhibitors of Shiga Toxin. Vero cells, Shiga toxin protein synthesis inhibition reporter. AID 2315, 2010. inhibition, % at 38.7 µM. 290,000 tested, 9.2% active; in the data active = inhibition mostly above about 28%, no sharp cut-off; inactive = mostly below about 43%; also: 0% is about no effect
Pf growth 96h = Primary qHTS for delayed death inhibitors of the malarial parasite plastid, 96 hour incubation; P. falciparum luciferase reporter growth, 96 h; 320,000 tested, 6.9% active; Potency, µM (doses to about 28.7 µM), inactives show top-dose activity change, negative = inhibition, actives largely listed as inhibitors; also: potency is read from the fitted curve at half-maximal effect; % is scaled to controls: 0 for no effect and ±100 for the full control effect
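Readout is luminescence from an integrated firefly luciferase in P. falciparum. Red cells, 2% hematocrit and 0.05% parasitemia final, were cultured with compound through two parasite generations (96 hours) at 37 C, 5% CO2.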
HCV inhibitor = qHTS Assay for Inhibitors of Hepatitis C Virus (HCV); 340,000 tested, 3.4% active; Potency, µM (highest dose often 41.8 µM), for the others: top-dose activity change, negative = inhibition, usual class: inhibitors; Huh7.5.1 HCVcc-Cre infection, luciferase reporter, 44 h; AID 651820, 2012; also: potency is read from the fitted curve at half-maximal effect; % is scaled to controls: 0 for no effect and ±100 for the full control effect
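Luciferase read-out (15 sec integration) after a 15 min room-temperature substrate step quantifies HCVcc-Cre infection. Cells, 1,000 per well, had compound added 4 h post-plating, then virus at ~0.5 moi, and were cultured 44 h.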
* = called active by the depositor; i = inactive; ? = inconclusive; . = no result given; [ ] = dose if it differs, or a comment. Unless noted, calls follow the shape of the dose curve; as a rule, active = well fitted curve in the direction sought with a large enough effect; inconclusive = small, poorly fitted or top-dose-only effect, or another doubt; inactive = no such curve, though single readings can be large; an effect the other way counts as inactive or inconclusive.

SMILES	AMA1 RON2 block	Pf growth 48h	Cycloheximide cs	Shiga inhibitor	Pf growth 96h	HCV inhibitor
CC(=O)N(C)c1ccc(NCc2cc(=O)oc3cc(C)c(O)cc23)cc1	-6%	0%	12	2	0%	-1%
Cn1ccc(C(=O)Nc2sc3c(c2C(N)=O)CCCCC3)n1	27%	207%	57*	99*	226%	5%
CCN(CC)S(=O)(=O)c1ccc(N2CCCC2)c(NC(=O)c2ccncc2)c1	-7%	6%	-1	-15	-1%	-3%
Cc1cscc1-c1nc(NCC2CC2)nc2ccsc12	74%	.	.	.	.	.
COc1cc(C(CCN2CCCC(C)C2)c2c(OC)cc(OC)c3c(C)cc(=O)oc23)cc(OC)c1OC (centres undefined)	.	.	-4	-8	.	.
Cc1c(C(=O)NCc2ccccc2)sc(=O)n1Cc1ccccc1F	-2%	.	.	.	.	.
CC(C)c1ccc(N(C(=O)c2ccco2)C(C(=O)NC2CCCC2)c2ccncc2)cc1 (centres undefined)	-14%	42%	33*	73*	18%	-1%
O=C(c1ccc(CNS(=O)(=O)c2ccc(F)cc2)cc1)N1CCCCCC1	-6%	.	.	.	.	.
O=C(N/N=C/c1cccnc1)c1ccc(NC(=O)c2cccc(Cl)c2)cc1	-22%	?	-1	23	25%	-29%
Clc1ccc(-c2cn3cc(Br)ccc3n2)cc1Cl	-3%	58%	51*	103*	-68%	5%
O=C(N/N=C/c1ccccn1)c1c[nH]c2ccccc12	88%	37%	49*	65*	?	-2%
CC(C)(C)OC(=O)NC(NC(=O)OCC1c2ccccc2-c2ccccc21)C(=O)O (centres undefined)	.	.	-4	-3	.	.
N#Cc1cc2cc3c(cc2nc1Cl)OCCO3	15%	.	.	.	.	.
O=C(CCl)Oc1ccc2occ(C(=O)c3cccs3)c2c1	9%	.	39*	50	121%	-19%
Cc1ccc(CC2CC(=O)N(CCc3ccccc3)C2=O)cc1 (centres undefined)	4%	9%	19*	59	13µM*	-5%
CN(CC(=O)Nc1cc(S(=O)(=O)N2CCCC2)ccc1Cl)Cc1cccs1	32%	?	-2	-10	-18%	6.3µM*
Cn1cnnc1SCC(=O)Nc1ccc(Cl)c(S(=O)(=O)N2CCOCC2)c1	-6%	-24%	-2	-10	?	1%
O=C(O)C(=O)/C(=C\c1cccc2ccccc12)c1ccc2ccccc2n1	17%	.	1	-11	20%	-6%
COc1ccc(-c2csc(C(C#N)=C(O)CSc3nccn3C)n2)cc1OC	10%	.	.	.	.	-15%
COc1ccc(/C=N/NC(=O)c2cccc(NC(=O)c3ccc(Cl)cc3)c2)c(OC)c1	-4%	9%	12	31*	18%	?
COc1cc(/C=C(/C#N)c2ccc(F)cc2)ccc1Oc1ccc([N+](=O)[O-])cn1	-26%	4.7µM*	-2	-8	-17%	2.5µM*
Cc1ccc2c(C)c(C(=O)N3CCN(c4cnccn4)CC3)oc2c1C	-12%	?	10	66	?	-2%
CCc1ccc(NC(=O)Cn2c3[n+](c4c(F)c(F)ccc42)CCCCC3)cc1	4%	3.7µM*	5	13	?	?
C/C(=N\NC(=O)C1CC1)c1ccc(NC(=O)c2ccc(Br)o2)cc1	.	80%	24*	55*	37%	.
CC(C)(C)c1ccc(-c2nc(C=O)c3ccccn23)cc1	36%	72%	39*	56	70%	-52%
SMILES	AMA1 RON2 block	Pf growth 48h	Cycloheximide cs	Shiga inhibitor	Pf growth 96h	HCV inhibitor
C[C@H]1CN([C@@H](C)CO)C(=O)c2cc(C3=CCCC3)cnc2O[C@@H]1CN(C)C(=O)c1ccncc1	8%	.	.	.	.	.
Cn1nccc1C(=O)Nc1cc(Cl)ccc1Cl	2%	.	.	.	.	4%
CCN(CC)S(=O)(=O)c1ccc(N2CCCCC2)c(NC(=O)C2=COCCO2)c1	-8%	1.9µM*	.	.	1.5µM*	?
COc1ccc(N=Nc2ccc3ccccc3c2)c(O)c1	?	146%	50*	.	103%	-11%
COc1ccc(CC(=O)c2ccccc2C(=O)O)cc1	0%	14%	-5	-11	-10%	2%
CN(CC(=O)Nc1ccc(SC(F)F)cc1)C1CCCCC1	9%	-8%	0	28	4%	-3%
NS(=O)(=O)c1cccc(NC(=O)COC(=O)/C(=C/c2cccs2)c2cccs2)c1	-11%	-17%	-2	-11	31%	-34%
COc1ccc(CCNc2nc(C)c(C(C)=O)s2)cc1OC	-13%	-13%	7	-2	8%	-16%
S=C(Nc1ccc(Cl)cc1)c1nc2ccccc2s1	?	69%	34*	35	-16%	-25%
CCOc1cccc(NC(=O)c2cccc(F)c2)c1	-2%	27%	20*	102*	4%	-8%
O=C(CSc1ccccc1)N1CCCC(N2CCN(c3ccc(F)cc3)CC2)C1 (centres undefined)	-6%	?	14	2	11%	10µM*
O=C(c1cc(F)ccc1F)C1CCCN(C(=O)c2ccc(F)cc2Cl)C1 (centres undefined)	-5%	-13%	-4	5	1.2µM*	?
O=C(Nc1ccc(Br)cc1F)c1ccc2c(c1)OCCO2	10%	50%	21*	41	4%	-25%
O=C(Nc1ccc(Br)cc1)c1nn(C23CC4CC(CC(C4)C2)C3)cc1Br	9%	?	3	-8	0.19µM*	3%
COc1ccc(CCNCC(O)COc2cccc(Br)c2)cc1OC (centres undefined)	-24%	?	-5	1	9.3µM*	10%
COc1ccccc1/C=C1\Cc2ccccc2C1=O	-3%	30%	32*	51*	42%	-28%
O=C(N1CCOCC1)N1CCC(n2nnc3cc(F)ccc32)CC1	3%	-14%	2	-9	10µM*	17%
C[C@@H]1CN([C@@H](C)CO)S(=O)(=O)c2ccc(Br)cc2O[C@@H]1CN(C)C(=O)C1CC1	11%	.	.	.	.	.

Screening results as filed in PubChem BioAssay.
